TRPM1 prom inh: reduces MITF-dependent TRPM1 promoter luciferase signal. 330,000 tested, 0.83% active. inhibition, % at 12.5 µM. SK-MEL-5 TRPM1 promoter luciferase, 24 h. AID 488899;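 active = mean inhibition across replicates of 60% or more, whatever share of single replicates reaches that level; inconclusive = some that reach 60%, reason not given; inactive = mean inhibition across replicates below 60%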
Peg3 promoter: Peg3 promoter activity inhibition | inhibition, % at 20 µM | 360,000 tested, 1.7% active | HeLa PEG-Prom luciferase reporter, luminescence, overnight;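 active = inhibition of at least 50% at 20 µM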
Shn3 inh set2: Schnurri-3 reporter inhibition in Clone20 osteoblasts; Clone20 osteoblast Shn3 3'UTR firefly luciferase, 24 h; inhibition, % at 12.5 µM; 360,000 tested, 0.52% active;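 active = mean inhibition of at least 75% with every replicate also reaching 75%; inconclusive = mean inhibition at least 75% but some replicate below; inactive = mean inhibition below 75%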
TWEAK Fn14 block: TWEAK-Fn14 signaling inhibition; TWEAK-stimulated Fn14 reporter cells, luciferase luminescence, 8 h; 360,000 tested, 2% active; inhibition, % at 10 µM; in the data active = inhibition above about 50%
LMP1 NFkB inh: inhibitors of Epstein-Barr LMP1-induced NF-kappaB reporter | LMP1-induced NF-kappaB luciferase reporter cells, luminescence | inhibition, % at 12.5 µM | 350,000 tested, 0.69% active | AID 504558; in the data active = inhibition above about 41%; inconclusive = no clear call, values can overlap the other calls
TROY signal inh: inhibitors of TROY-dependent NF-kB signaling; inhibition, % at 10 µM; 360,000 tested, 0.98% active; Q293 LMP1-TROYcd NF-kB luciferase reporter, 4 h;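 active = compounds whose plate-normalised and pattern-corrected inhibition of the luciferase reporter signal at the single screening dose is 50% or more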
Numbers stand for hits; . = inactive; ? = inconclusive; / = no result shown. The list is not random: actives were taken first. Their share in the collection is about 4.1%.

SMILES	TRPM1 prom inh	Peg3 promoter	Shn3 inh set2	TWEAK Fn14 block	LMP1 NFkB inh	TROY signal inh
CC(C)Cn1c(-c2ccncc2)n[nH]c1=S	.	.	.	.	.	.
Cc1nnc(SCC(=O)N2CCC(c3noc4ccc(F)cc34)CC2)s1	.	.	.	68	?	.
COc1ccc(-c2cn[nH]c2-c2ccc(OCc3ccccc3)cc2O)cc1	.	.	.	63	.	.
CCOc1ccc(CN2CCN(Cc3ccsc3)C(CCO)C2)cc1CO (stereo not drawn)	.	.	.	89	.	.
Clc1cc(Br)ccc1OCCCNCc1ccccc1	.	56	.	.	.	.
O=C1/C(=C/c2cccnc2)CC/C1=C\c1cccnc1	.	.	.	.	.	.
CC(C)(C)C(=O)Nc1ccc(N=Nc2ccccc2)cc1	.	.	.	.	.	83.5
O=[N+]([O-])c1ccc(N/N=C/c2cccc(O)c2)cc1	.	.	.	.	.	51
N#CC(C#N)=Cc1c(N2CCN(c3ccccc3)CC2)nc2ccccn2c1=O	.	.	.	.	.	.
CC(=O)N1c2ccc(S(=O)(=O)N3CCC(C(=O)Nc4cccc(C)c4)CC3)cc2CC1C (stereo not drawn)	.	.	.	.	.	.
CC1=CN2C(=N)/C(=C/c3cn(CCCOc4ccccc4C)c4ccccc34)C(=O)N=C2S1	.	.	.	.	.	.
Cc1ccc(C(=O)Nc2nc3ccc(S(C)(=O)=O)cc3s2)s1	.	.	.	.	.	.
Cc1c(/C(O)=C2/C(=O)C(=O)N(CCN3CCOCC3)C2c2ccco2)cnn1-c1ccccc1 (stereo not drawn)	.	.	.	85	.	74
Nc1c(S(=O)(=O)c2cccs2)c2nc3ccccc3nc2n1/N=C/c1cccc(O)c1	.	91.8	.	80.9	.	.
C=CCNc1ncnc2c1ncn2C1OC(CO)C(O)C1O (stereo not drawn)	.	.	.	.	.	.
Cc1ccc(-c2nc3ccc([N+](=O)[O-])cc3[nH]2)cc1	.	.	.	51	.	.
N=C1C(c2nc3ccccc3s2)=C(O)CN1C1CCCCC1	.	.	.	.	.	.
C/C(=N/Nc1ccccc1[N+](=O)[O-])c1ccc([N+](=O)[O-])cc1	.	.	.	.	.	51
CCN(CC)S(=O)(=O)c1ccc(N=NC2=C(O)CC(C)(C)CC2=O)cc1	.	.	.	.	.	.
CCOC(=O)/C=C/C(=O)Nc1ccccc1-c1ccccc1NC(=O)/C=C/C(=O)OCC	.	70	.	58	.	.
CC(=O)Nc1ccc(S(=O)(=O)N(C)CC(=O)OCC(=O)N2CCCC2=O)cc1	.	.	.	.	.	.
COc1ccc(Cl)cc1S(=O)(=O)N(C)CC(=O)NCc1ccc2c(c1)OCO2	.	.	.	53	.	.
Nc1c(N(CCC2=CCCCC2)C(=O)Cc2ccc(F)cc2)c(=O)[nH]c(=O)n1Cc1ccccc1	.	.	.	.	.	.
COc1cccc(C2c3[nH]c4ccccc4c3C[C@H]3C(=O)N(c4ccccc4C(=O)NCCCN4CCOCC4)C(=O)N23)c1 (stereo partly drawn)	.	.	.	.	.	.
[O-][n+]1c2c(c3c4non(O)c4ccc31)CCCC2	.	.	.	.	.	51
SMILES	TRPM1 prom inh	Peg3 promoter	Shn3 inh set2	TWEAK Fn14 block	LMP1 NFkB inh	TROY signal inh
NCCCn1c(C(=O)c2cc(Cl)c(N)c(Cl)c2)c2ccc([N+](=O)[O-])cc2[n+]1[O-]	.	57.3	.	.	.	.
Cc1cccc2nc(CSc3nnnn3-c3ccccc3)cn12	.	.	.	.	.	.
CCCNC(=O)C1CN(C(=O)c2nn(Cc3ccccc3)c(=O)c3ccccc23)c2ccccc2O1 (stereo not drawn)	.	.	.	.	.	.
CC(C)(C)[C@H]1COC(=O)[C@H](NC(=O)OCC2c3ccccc3-c3ccccc32)C/C=C\C[C@@H](CC(=O)N(CCO)Cc2ccccc2)C(=O)N1	.	.	.	.	.	.
Cc1c(CCOC(=O)C23CC4CC(CC(C4)C2)C3)sc[n+]1CC#N	.	51	.	.	.	.
c1csc(-c2nc3c4ccccc4c4ccccc4c3[nH]2)c1	.	.	.	69	.	.
CN(Cc1nc2ccccc2c(=O)[nH]1)C(=O)c1cc(-c2ccc(Br)cc2)nc2ccccc12	.	.	.	.	.	.
COc1cccc(NC(=O)CN(C)S(=O)(=O)/C=C/c2ccccc2)c1	.	.	.	.	.	.
COc1ccc(C(=O)N/C(=C/c2ccc(Cl)cc2)C(=O)Nc2ccc(C(=O)O)cc2)cc1	.	.	.	99.6	.	.
COc1ccccc1-c1sc2ccccc2c1-c1cnc(N2CCOCC2)nc1	/	/	/	.	/	.

Source: PubChem BioAssay (several laboratories)
